Laboratory results taken from PubChem BioAssay.
The source made the active and inactive calls.

Experiments:
[1] = test system: Plasmodium falciparum Sir2 (PF13_0152, Sir2A); assay: Plasmodium falciparum Sir2A binding compounds – biochemical, small-molecule microarray, 635 nm fluorescence, primary screen (AID 1098); details: fluorescence 635 nm, higher = more signal;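 further: score merges spot fluorescence intensity with its signal-to-noise ratio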
[2] = probe aDKK1 binding to arrayed compounds – biochemical, biotinylated probe, 635/667 nm fluorescence, primary screen (AID 1099); details: small-molecule microarray, higher = more signal;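 further: score merges 667nm spot fluorescence with signal to noise across triplicate slides; reference of the scale not given here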
[3] = probe aCHRDL2 binding to arrayed compounds – biochemical, biotinylated probe, 635/667 nm fluorescence, primary screen (AID 1100); details: small-molecule microarray, higher = more signal
[4] = change in splice reporter luminescence, either direction, cell-based, HEK293, spliceosome inhibition project, primary screen (AID 1101); details: HEK293 splicing luciferase reporter, 24 h, higher = more signal, called active from +8 up or from −8 down;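 further: HEK293 cells carrying a splicing-competent luciferase reporter gene; test concentration not given here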
[5] = molecular target: Fibroblast growth factor 10 (Homo sapiens) (UniProt O15520); assay: compounds binding fibroblast growth factor 10 – biochemical, small-molecule microarray, 635 nm fluorescence, primary screen (AID 1102); details: FGF10 binding, fluorescence 635 nm, higher = more signal
[6] = test system: glycogen synthase kinase-3 (GSK3A per assay name; protocol says GSK3B); assay: compounds binding glycogen synthase kinase-3 – biochemical, small-molecule microarray, 635 nm fluorescence, GSK3A, primary screen (AID 1103); details: fluorescence 635 nm, higher = more signal; further: the record names both GSK3A and GSK3B
[7] = molecular target: Epidermal growth factor receptor (Homo sapiens) (UniProt P00533); assay: compounds binding epidermal growth factor receptor – biochemical, small-molecule microarray, 635 nm fluorescence, primary screen (AID 1104); details: EGFR binding, higher = more signal;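 further: score merges 667 nm emission intensity with spot signal to noise over triplicate slides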
[8] = molecular target: Follistatin-related protein 3 (Homo sapiens) (UniProt O95633); assay: compounds binding follistatin-related protein 3 – biochemical, small-molecule microarray, 635 nm fluorescence, primary screen (AID 1105); details: FSTL3 binding, higher = more signal;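 further: score merges emission near 667 nm and signal to noise per printed spot across three slides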
[9] = molecular target: Dickkopf-related protein 1 (Homo sapiens) (UniProt O94907); assay: small molecules binding DKK1 protein – biochemical, small-molecule microarray, 635 nm fluorescence scan, primary screen (AID 1106); details: higher = more signal;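 further: score merges emission near 667 nm with signal to noise over three replicate slides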
[10] = test system: Inhibin beta A chain (activin A); assay: small molecules binding activin A – biochemical, small-molecule microarray, 635 nm fluorescence scan, primary screen (AID 1107); details: INHBA, higher = more signal;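 further: mouse activin A protein probed at 4.33 µg/mL on printed slides; score merges bound-protein fluorescence near 667 nm with spot signal-to-noise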

Sequence of Epidermal growth factor receptor (Homo sapiens) (P00533 whole entry, looked up): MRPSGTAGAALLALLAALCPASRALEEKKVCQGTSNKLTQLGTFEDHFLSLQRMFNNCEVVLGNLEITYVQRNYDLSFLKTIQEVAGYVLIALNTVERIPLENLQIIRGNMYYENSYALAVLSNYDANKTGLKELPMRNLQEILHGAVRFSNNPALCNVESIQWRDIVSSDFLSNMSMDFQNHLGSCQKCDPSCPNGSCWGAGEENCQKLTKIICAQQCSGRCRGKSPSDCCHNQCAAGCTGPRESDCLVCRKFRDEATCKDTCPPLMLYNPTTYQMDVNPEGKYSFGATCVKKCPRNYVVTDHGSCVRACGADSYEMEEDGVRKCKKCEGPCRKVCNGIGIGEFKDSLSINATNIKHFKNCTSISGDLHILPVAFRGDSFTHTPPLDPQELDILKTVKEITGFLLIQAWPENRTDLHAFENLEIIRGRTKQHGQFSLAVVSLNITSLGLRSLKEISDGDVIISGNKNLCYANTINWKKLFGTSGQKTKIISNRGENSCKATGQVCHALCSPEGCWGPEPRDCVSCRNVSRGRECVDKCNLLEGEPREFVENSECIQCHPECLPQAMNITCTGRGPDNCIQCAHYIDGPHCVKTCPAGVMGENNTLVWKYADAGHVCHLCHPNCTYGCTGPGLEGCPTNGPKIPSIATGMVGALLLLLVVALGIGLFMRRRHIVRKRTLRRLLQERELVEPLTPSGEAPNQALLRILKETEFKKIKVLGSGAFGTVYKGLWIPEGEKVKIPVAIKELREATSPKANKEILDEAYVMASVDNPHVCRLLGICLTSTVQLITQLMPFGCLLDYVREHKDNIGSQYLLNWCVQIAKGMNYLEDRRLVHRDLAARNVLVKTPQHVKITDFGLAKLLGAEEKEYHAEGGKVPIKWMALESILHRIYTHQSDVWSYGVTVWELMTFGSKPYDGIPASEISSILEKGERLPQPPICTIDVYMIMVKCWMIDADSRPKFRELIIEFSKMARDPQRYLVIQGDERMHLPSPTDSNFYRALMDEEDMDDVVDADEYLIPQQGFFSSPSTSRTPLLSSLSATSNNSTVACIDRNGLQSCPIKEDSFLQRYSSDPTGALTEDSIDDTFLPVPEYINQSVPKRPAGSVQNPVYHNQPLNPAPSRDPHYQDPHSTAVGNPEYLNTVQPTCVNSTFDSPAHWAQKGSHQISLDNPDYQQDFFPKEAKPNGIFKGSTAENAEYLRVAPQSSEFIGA
Sequence of Follistatin-related protein 3 (Homo sapiens) (O95633 whole entry, looked up): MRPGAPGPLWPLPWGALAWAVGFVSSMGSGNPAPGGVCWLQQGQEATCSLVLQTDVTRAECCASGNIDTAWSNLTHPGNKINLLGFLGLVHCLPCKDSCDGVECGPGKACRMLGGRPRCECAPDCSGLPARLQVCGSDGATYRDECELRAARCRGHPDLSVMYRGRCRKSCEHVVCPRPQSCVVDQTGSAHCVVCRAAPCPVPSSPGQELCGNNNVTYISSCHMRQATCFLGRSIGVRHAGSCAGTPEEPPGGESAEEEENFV
Sequence of Fibroblast growth factor 10 (Homo sapiens) (O15520 whole entry, looked up): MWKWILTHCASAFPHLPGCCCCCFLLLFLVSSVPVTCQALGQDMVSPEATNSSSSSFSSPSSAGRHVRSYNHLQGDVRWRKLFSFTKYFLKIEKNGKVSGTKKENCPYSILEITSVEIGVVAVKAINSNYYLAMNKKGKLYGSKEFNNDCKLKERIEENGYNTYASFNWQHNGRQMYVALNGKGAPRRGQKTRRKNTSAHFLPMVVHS
Sequence of Dickkopf-related protein 1 (Homo sapiens) (O94907 whole entry, looked up): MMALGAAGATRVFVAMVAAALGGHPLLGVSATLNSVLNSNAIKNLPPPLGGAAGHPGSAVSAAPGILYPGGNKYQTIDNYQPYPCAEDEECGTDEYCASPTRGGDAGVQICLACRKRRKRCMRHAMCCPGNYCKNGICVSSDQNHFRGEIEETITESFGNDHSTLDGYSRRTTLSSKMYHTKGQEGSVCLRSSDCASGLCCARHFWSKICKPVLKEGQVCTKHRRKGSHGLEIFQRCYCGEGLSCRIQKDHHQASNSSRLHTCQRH

SMILES | composite z-score [1] | composite z-score [2] | composite z-score [3] | z-score [4] | composite z-score [5] | composite z-score [6] | composite z-score [7] | composite z-score [8] | composite z-score [9] | composite z-score [10]
CC1CC/C=C\[C@H]2OC34C=CCN(Cc5ccccc5)C(=O)[C@H]3N(CCO)C(=O)[C@@H]4C2C(=O)O1 (stereo not given in full) | 1.59 | -0.0038 | 0.681 | 0.229 (inactive) | 0.237 | -0.252 | -1.11 | -1.07 | -0.798 | 1.23
COCCCNC(=O)[C@]1(CCS(=O)(=O)c2ccccc2)N=C(c2ccc(OCCCO)cc2)O[C@@H]1c1ccccc1 | 1.86 | 0.126 | 0.937 | -0.594 (inactive) | 1.01 | 1.01 | 0.304 | 0.485 | 0.0266 | 0.455
CC[C@@H]1[C@@H]2C3C(=O)N(CC)C(=O)C3CC(=O)[C@@H]2[C@H](c2ccc(C)cc2)N1S(=O)(=O)c1ccc(C)cc1 (stereo not given in full) | 0.426 | 0.384 | 0.246 | -1.52 (inactive) | 0.859 | 1.31 | 0.174 | 0.748 | 0.238 | 0.241
C=CCOC(=O)[C@@H]1[C@H]2C(=O)O[C@H](c3ccccc3)[C@H](c3ccccc3)N2[C@H](c2ccc(OCCOC(=O)[C@H]3C[C@H]4C(=O)N[C@@H](Cc5ccccc5)C(=O)N4[C@H]3c3cccc(OCCO)c3)cc2)[C@@]12C(=O)Nc1ccc(I)cc12 | 0.921 | 0.141 | -0.0432 | -0.316 (inactive) | 1.24 | 1.32 | 1.01 | 1.14 | 1.13 | 0.967
COCCOC(=O)N1C(=O)[C@@]2(c3cc(C#CCCO)ccc31)[C@H](C(=O)N1CCc3cc(OC)c(OC)cc3C1)[C@H]1C(=O)O[C@H](c3ccccc3)[C@H](c3ccccc3)N1[C@@H]2c1ccc(OCCO)cc1 | 1.19 | 0.125 | -0.199 | -0.575 (inactive) | 1.37 | 1.2 | 0.846 | 1.4 | 0.609 | 0.0945
O=C(CS)NCCCCCNC(=O)[C@@H]1C[C@@H]2C(=O)N3CCC[C@H]3C(=O)N2[C@@H]1c1ccc(O)cc1 | 0.847 | 0.233 | 0.61 | 0.466 (inactive) | 0.598 | 1.14 | 0.128 | 0.0144 | 0.219 | 0.0603
COC(=O)[C@@]1(Cc2ccc(OC)cc2)[C@H]2c3cc(C(=O)N(C)C)n(Cc4cc(C)n(C)n4)c3C[C@H]2CN1C(=O)c1ccccc1 | 1.07 | 0.383 | 0.433 | -1.03 (inactive) | 1.43 | 0.902 | -0.232 | -0.0771 | -0.382 | 0.79
COc1ccc([Si](C)(C)[C@@H]2[C@@H](CC(=O)N(CCO)Cc3ccccc3)O[C@]3(C(=O)N(C)c4c(Br)cc(C)cc43)[C@H]2C)cc1 | 0.717 | -0.298 | -0.237 | -1.92 (inactive) | 1.1 | -0.27 | 0.729 | 1.09 | 0.834 | 1.02
CCOC(=O)C1=CC[C@@H](c2cccc(Br)c2)N(S(=O)(=O)c2ccc(C)cc2)[C@H]1c1ccc([N+](=O)[O-])cc1 | 1.47 | 0.448 | -0.0145 | -0.183 (inactive) | 1.2 | 0.356 | 0.877 | 1.32 | 0.82 | 0.784
C=C(/C(=C/C[C@@H](OC(=O)c1ccncc1)c1ccccc1OCCO)c1cnc2ccccc2c1)C(C)C | 0.25 | 0.0171 | -0.21 | -2.43 (inactive) | 1.55 | 1.29 | 1.23 | 1.61 | 0.413 | 1.77
Cc1ccc(N2C(=O)c3ccccc3[C@](C)(C(=O)NC(C)C)[C@@H]2c2ccc(CO)cc2)nc1 | 0.118 | -0.0537 | 1.04 | 0.415 (inactive) | -1.22 | -0.738 | -1.21 | -2.01 | -1.63 | -2.54
COC(=O)[C@@]1(Cc2ccccc2N=[N+]=[N-])N=C(c2ccc(OCCCO)cc2)O[C@H]1c1ccccc1 | 1.34 | 0.0665 | 0.87 | 2.25 (inactive) | 0.818 | -0.253 | -0.285 | 0.666 | -0.385 | 0.575
COC(=O)[C@@]1(Cc2ccc(OC)cc2)[C@H]2c3cc(C(=O)N4CCCC4)n(Cc4ccc(C)o4)c3C[C@H]2CN1C(=O)c1ccccc1 | 1.34 | 0.839 | 0.751 | -0.293 (inactive) | 1.24 | 1.09 | 0.232 | 1.32 | -0.0427 | 1.19
C=C(/C(=C/C[C@@H](OC(=O)c1ccncc1)c1cccc(OCCO)c1)c1cc(C(=O)OC)ccc1OC)C(C)C | 1.57 | -0.17 | -0.115 | -0.71 (inactive) | 0.709 | 0.366 | -0.0516 | 0.59 | 0.0661 | 0.635
CCCC[C@H]1OB(O)C[C@H]2C1=C(COc1ccccc1)Cn1c(=O)n(-c3ccccc3)c(=O)n12 | 0.918 | -0.149 | -0.387 | 0.142 (inactive) | 0.926 | 0.61 | 0.283 | 1.01 | 0.203 | 0.54
Cc1cc(C)c(C(O)C2C=CC3C(=O)N(c4ccccc4)C(=O)C3N2Nc2ccccc2)c(C)c1 (stereo not given) | 1.52 | 1.17 | 0.849 | -0.62 (inactive) | 0.964 | 1.2 | 0.403 | 0.939 | -0.167 | 0.242

SMILES | composite z-score [1] | composite z-score [2] | composite z-score [3] | z-score [4] | composite z-score [5] | composite z-score [6] | composite z-score [7] | composite z-score [8] | composite z-score [9] | composite z-score [10]
C=CCOC(=O)[C@@H]1[C@H]2C(=O)O[C@H](c3ccccc3)[C@H](c3ccccc3)N2[C@H](c2ccc(OCCOC(=O)[C@@H]3C[C@@H]4C(=O)N[C@@H](CCCCNC(C)=O)C(=O)N4[C@@H]3c3ccc(O)cc3)cc2)[C@@]12C(=O)Nc1ccc(I)cc12 | 1.58 | -0.219 | -0.249 | 0.0887 (inactive) | 1.43 | 1.27 | 1.12 | 1.35 | 0.616 | 0.499
CCC[C@@H]1C[C@@]1(CCC)[C@@H](NC(=O)c1ccco1)c1ccc(Cl)cc1 | -0.585 | -0.0347 | 0.762 | -3.52 (inactive) | 0.14 | -2.1 | -0.414 | -0.722 | -0.366 | 0.447
COc1ccc([Si](C)(C)[C@@H]2[C@@H](CC(=O)N(CCO)Cc3ccccc3)O[C@]3(C(=O)N(Cc4ccc(N5CCOC5=O)cc4)c4ccccc43)[C@H]2C)cc1 | 0.851 | 0.232 | 0.0947 | 0.24 (inactive) | 0.472 | 0.218 | 0.467 | 1.09 | 0.71 | 0.529
COCCOC(=O)N1C(=O)[C@@]2(c3cc(C#CCC(C(=O)OC)C(=O)OC)ccc31)[C@H](c1ccc(OCCO)cc1)N1[C@H](c3ccccc3)[C@H](c3ccccc3)OC(=O)[C@H]1[C@@H]2C(N)=O | 1.46 | 0.0751 | 0.443 | -1.6 (inactive) | 1.1 | 1.24 | 0.603 | 1.26 | 0.57 | 0.324
COc1ccc([Si](C)(C)[C@@H]2[C@@H](CCO)O[C@]3(C(=O)N(Cc4ccc(N5C(=O)c6ccccc6Oc6ccccc65)cc4)c4ccccc43)[C@H]2C)cc1 | -0.364 | -0.0754 | 0.543 | -0.853 (inactive) | -0.791 | -1.07 | -1.57 | -0.644 | -0.815 | -0.557
COc1ccc([Si](C)(C)[C@H]2[C@H](CCO)O[C@@]3(C(=O)N(Cc4cccc(N5CCOC5=O)c4)c4ccccc43)[C@@H]2C)cc1 | 1.17 | -0.165 | -0.339 | -0.91 (inactive) | 0.997 | 0.808 | 0.0733 | 0.493 | 0.581 | -0.419
O=C1N(CCS(=O)(=O)c2ccccc2)c2ccccc2[C@H]2OC(c3ccc(OCCCO)cc3)=N[C@@]12CCS(=O)(=O)c1ccccc1 | 1.31 | 1.59 | 1.16 | -0.0214 (inactive) | 1.35 | 1.31 | 0.736 | 1.31 | 0.9 | 1.29
C[N+](C)(C)CCCCCCNC(=O)[C@H]1C[C@H]2C(=O)N3CCC[C@H]3C(=O)N2[C@H]1c1cccc(OCCO)c1 | 1.66 | 0.273 | -0.155 | 0.592 (inactive) | 0.755 | 1.23 | 0.907 | 1.3 | 0.705 | 0.959
[N-]=[N+]=NCc1ccccc1C[C@]1(C(=O)NCCN2CCOCC2)N=C(c2ccc(OCCCO)cc2)O[C@H]1c1ccccc1 | 1.69 | 0.103 | 0.826 | -0.326 (inactive) | 1.04 | 1.28 | -0.329 | 0.0637 | -0.781 | 0.527
[N-]=[N+]=NCc1ccccc1[C@H]1OC(c2ccc(OCCCO)cc2)=N[C@@]1(Cc1ccccc1N=[N+]=[N-])C(=O)NCCN1CCOCC1 | 0.879 | 0.901 | 1.15 | -0.44 (inactive) | 1.26 | 1.3 | 0.558 | 1.32 | 0.136 | 0.511
NCCCCCCNC(=O)[C@H]1C[C@H]2C(=O)N3CCC[C@H]3C(=O)N2[C@H]1c1ccc(O)cc1 | 1.22 | 0.0237 | 0.134 | 0.089 (inactive) | 0.264 | 0.572 | 0.386 | 0.747 | 0.735 | 0.977
COCCOC(=O)N1C(=O)[C@@]2(c3cc(C#CCNC(N)=O)ccc31)[C@H](C(N)=O)[C@H]1C(=O)O[C@H](c3ccccc3)[C@H](c3ccccc3)N1[C@@H]2c1ccc(OCCO)cc1 | 1.05 | 0.0301 | 0.721 | 0.731 (inactive) | 0.535 | 0.737 | 0.793 | 1.45 | 0.825 | 1.35
COc1ccc([Si](C)(C)[C@H]2[C@H](CCn3cc(CCO)nn3)O[C@@]3(C(=O)N(Cc4cccc(N5C(=O)c6cccc7cccc5c67)c4)c4ccccc43)[C@@H]2C)cc1 | 1.23 | -0.0314 | -0.567 | -1.61 (inactive) | 1.27 | 0.719 | 0.268 | 0.81 | 0.848 | -0.427
O=C1C2C=CC(C(O)c3ccccn3)N(Nc3ccccc3)C2C(=O)N1c1ccccc1 (stereo not given) | 0.687 | 0.264 | 0.5 | 0.383 (inactive) | -0.191 | -0.326 | -0.441 | -0.656 | -0.341 | 0.826
COC(=O)[C@@]1(Cc2ccccc2)[C@H]2c3cc(C(=O)N4CCCC4)n(Cc4ccc(OC(F)(F)F)cc4)c3C[C@H]2CN1C(=O)c1ccccc1 | 0.716 | 1.34 | 1.4 | -0.286 (inactive) | 0.872 | 0.728 | -0.357 | 0.685 | -0.909 | 1.08
